Structures are written as SMILES. About 83,000 compounds went through this panel and 20% of them were active in at least one assay; those are over-represented in the sample as a whole.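 A percent growth of 40 corresponds to 60% growth inhibition; 0 means no net growth; -100 means all cells died. Active threshold: below 10.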 Unmarked numbers belong to inactive results. The source made the active and inactive calls.

The test system of the test is HL-60(TB) leukemia. As to the kind of experiment: NCI-60 one-dose screen, 48 h (100 = growth as untreated, 0 = no growth, -100 = all killed). The settings on record: 10 µM unless noted.
`NC[C@@](O)(c1ccc(Cl)cc1)c1ccc(-c2cn[nH]c2)cc1`: the growth was -42.8% (active).
Consider `O=C(Nc1ccc(Oc2ccc(F)cc2)c(Cl)c1)c1cnccn1`, for which the growth is 21.4%.
As to `CN1CCc2c(c3ccccc3c3ccccc23)C1`, the growth is 35.1%.
Consider `Nc1ccccc1C#C/C=C\C#Cc1cccc(O)c1`, for which the growth is 12.6%.
On to `C[n+]1ccccc1C[n+]1ccccc1`, for which the growth is 90.9%.
Regarding `CCCC[N+](C)(N)CCCC`, the growth was 104%.
As to `O=S(=O)(c1ccc(NCSc2nc3ccccc3s2)cc1)c1ccc(NCSc2nc3ccccc3s2)cc1`, the growth was 72.7%.
The value for `Nc1ccc(Cl)c2c(=O)c3ccccc3[nH]c12` was 63.7%; that for `C=C(C)[C@@H]1CC[C@]2(C(=O)NCC(=O)O)CC[C@]3(C)[C@H](CC[C@@H]4[C@@]5(C)Cc6c([nH]c7ccccc67)C(C)(C)[C@@H]5CC[C@]43C)[C@@H]12` was 101%; that for `CCN1C(=O)N(CC)C2C1NN=c1s/c(=C3\C(=O)N(C4CCCC4)c4ccccc43)c(=O)n12` (stereo not given) was -44.5% (active).
In the case of `O=C(c1ccc2ncc(-c3nc(NC4CC4)ncc3F)n2c1)N1CCOCC1`, the growth was -30.3% (active).
On to `CCOC(=O)CSc1nc2sc3c(c2c(=O)n1-c1ccc([N+](=O)[O-])cc1)CCCCC3`, for which the growth is 88.4%.
The value for `COc1ccc(OC2=CC(=O)c3ccc(C)nc3C2=O)cc1` was 52.1%.
On to `N/C(=N\OC(=O)c1ccccc1)C(Cc1ccccc1)C(=O)NOC(=O)c1ccccc1` (stereo not given), for which the growth is -1.14% (active).
With `CCCCC/C(C=C(C#N)C#N)=C/c1ccccc1`, the growth is 6.33% (active).
For `CCCCC[C@H]1C/C=C2/C(=O)C(Cl)=C[C@@H]2C/C=C\CCCC(=O)O[C@@H](CCCCC)C/C=C2/C(=O)C(Cl)=C[C@@H]2C/C=C\CCCC(=O)O1` the value was -19.1% (active); for `CCOC(=O)C1=C(Nc2ccc(Br)cc2)C(=O)N(CC)C1`, 104%; for `N#Cc1ccc(C(F)(F)F)nc1N1CCC(C(=O)Nc2ccc(Cl)cc2)CC1`, 70%.
On to `COc1cc2c(cc1O)[C@@]1(C)[C@H](c3ccccc3Br)OC(=O)N1CC2`, for which the growth is 73.3%.
Regarding `COC(=O)C12C3C(=O)N(c4ccc(OC)cc4)C(=O)C3C(c3cn(-c4ccccc4)nc3C)N1[C@H](c1cn(-c3ccccc3)nc1C)[C@@H]1C(=O)N(c3ccc(OC)cc3)C(=O)[C@@H]12` (stereo not given in full), the growth was 106%.
`O=C(Nc1ncc(Cc2cccc(C(F)(F)F)c2)s1)C1COc2ccccc2O1` (stereo not given): the growth is 98.5%.
Turning to `Nc1nc(SCc2cccc([N+](=O)[O-])c2)c2[nH]cnc2n1`, the growth was 94.9%.
Consider `COc1ccc(C(=O)C2C(C#N)C(C#N)C3C=Cc4ccccc4N32)cc1` (stereo not given), for which the growth is -7.91% (active).
For the molecule `COc1ccc(-c2[nH]ncc2-c2cc3c(c(OC)c2)OCC(=O)N3)cc1`, the growth is 11.3%.
For the molecule `Cc1cccc(N=NC(=S)NNc2cccc(C)c2)c1`, the growth was 101%.
`Cc1ccc(C(=O)N2C/C(=C/c3ccc(F)cc3)C(=O)/C(=C/c3ccc(F)cc3)C2)cc1`: the growth is 81.6%.
`COc1cccc(-c2cc(-c3cccc(Cl)c3)c(C#N)c(=O)[nH]2)c1`: the growth is 36.2%.
For the molecule `CC1=NN(c2nc(-c3ccc(Cl)cc3)c(C#N)c(N3CCOCC3)n2)C(=O)C1`, the growth is 81.8%.
In the case of `Oc1ccc([S+](c2ccc(O)cc2)c2ccc(O)cc2)cc1`, the growth was 110%.
With `Cc1ccc2nc(NC(=O)CSc3nc(-c4ccccc4)c(C#N)c4nnnn34)sc2c1`, the growth is 99.5%.
The value for `CNC(=O)N/N=C/c1ccc([N+](=O)[O-])o1` was 66.4%; that for `COc1ccc2c(CCCC(c3ccccc3)c3ccccc3)c3[n+](cc2c1OC)CCc1cc2c(cc1-3)OCO2` was -30.9% (active); that for `C[C@@]1(C(=O)Nc2ccc(F)nc2)CCCN1c1nc(Nc2cc(C3CC3)[nH]n2)c2cccn2n1` was 9.68% (active).
Consider `CCN(CC)Cc1cc(C=C2C(=O)NC(=S)NC2=O)cc(OC)c1O`, for which the growth was 106%.
The value for `CN(C)CCOc1ccc(/C(=C(/CCCl)c2ccccc2)c2ccccc2)cc1` was -33% (active); that for `CN(C)c1ccc(/C=N/N=C(N)N)cc1` was 59.2%; that for `O=C1CCCCN1CCCCC#Cc1ccccc1C#Cc1ccc([N+](=O)[O-])cc1` was -25.7% (active).
For the molecule `Cc1cc(NC(=O)c2cnc(N3CCN(CCOCCOCCOCCOCCC(=O)N[C@H](C(=O)N4C[C@H](O)C[C@H]4C(=O)N[C@@H](C)c4ccc(-c5scnc5C)cc4)C(C)(C)C)CC3)cn2)c2ncccc2c1`, the growth was -21.1% (active).
Regarding `CCn1cc(/C=C2\Oc3cc(OCC#N)ccc3C2=O)c2cc(OC)ccc21`, the growth is -31% (active).
`CCOC(=O)C#Cc1c(CC(=O)OCC)nnn1[C@H]1O[C@@H](CO)[C@@H]2OC(C)(C)O[C@@H]21`: the growth was 38%.

The values are drawn from PubChem BioAssay (NCI).
